HepG2 viability = kills HepG2 cells in TGF-b inhibitor counter-screen | HepG2 CAGA-GFP viability, ATP luminescence, 18 h | Potency, µM (series often up to 46.1 µM), without a hit: at the highest dose activity change, negative = cytotoxicity, most hits filed as cytotoxic | 410,000 compounds, 0.76% hits; note: potency is the fitted concentration of half-maximal effect
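CellTiter-Glo luminescence gave cytotoxicity after 18 hours at 37 degrees C. The cells were HepG2 CAGA-GFP in 1% FBS DMEM, stimulated with 500 pg/mL TGF-beta after compound addition. %Activity was normalised to no-cell wells (complete cell-killing) and DMSO (no toxicity), and curves were fitted and classified.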
DT40 TDP1 no CPT = qHTS for Inhibitors of human tyrosyl-DNA phosphodiesterase 1 (TDP1): qHTS in cells in absence of CPT; DT40 Tdp1-/- hTDP1 cells, no CPT, ATP luminescence, 48 h; Potency, µM (highest dose often 46.2 µM), inactives show at the top dose activity change, negative = growth inhibition, most hits filed as inhibitors; AID 686978, 2013; 420,000 compounds, 15% hits; note: potency is the fitted concentration of half-maximal effect; % is set by controls: 0 for no effect and ±100 for the full control effect; nearly all actives have a fitted effect of over 55% in size
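Compound effects on proliferation are scored in DT40 Tdp1-/-;hTDP1 cells in the absence of CPT. ATP levels (CellTiter-Glo luminescence) are recorded after a ≥48 hr, 37 °C incubation.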
TDP1 cell CPT = DT40-hTDP1 cell growth loss with CPT | chicken DT40 Tdp1-/-;hTDP1 cells + 20 nM CPT, ATP luminescence, 48 h | Potency, µM (titrated, usually from 46.2 µM), without a hit: top-dose activity change, negative = growth inhibition, hits mostly inhibitors | 420,000 compounds, 12% hits; note: potency is the fitted concentration of half-maximal effect; % is set by controls: 0 for no effect and ±100 for the full control effect; nearly all actives have a fitted effect of over 55% in size
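Chicken DT40 Tdp1-/- cells complemented with human TDP1, 400 cells/well, exposed to compounds plus 20 nM camptothecin for at least 48 h at 37 C; viability read as ATP content by CellTiter-Glo luminescence.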
TDP1 block = inhibitors of human tyrosyl-DNA phosphodiesterase TDP1; 350,000 compounds, 0.28% hits; Q9NUW8; AID 485290; recombinant TDP1, AlphaScreen DNA substrate cleavage; Potency, µM (titrated, usually from 130 µM), for the others: top-dose activity change, negative = inhibition, usual class: inhibitors; note: potency is the fitted concentration of half-maximal effect; % is set by controls: 0 for no effect and ±100 for the full control effect; nearly all actives have a fitted effect of over 40% in size
Target sequence (Q9NUW8 whole entry, looked up): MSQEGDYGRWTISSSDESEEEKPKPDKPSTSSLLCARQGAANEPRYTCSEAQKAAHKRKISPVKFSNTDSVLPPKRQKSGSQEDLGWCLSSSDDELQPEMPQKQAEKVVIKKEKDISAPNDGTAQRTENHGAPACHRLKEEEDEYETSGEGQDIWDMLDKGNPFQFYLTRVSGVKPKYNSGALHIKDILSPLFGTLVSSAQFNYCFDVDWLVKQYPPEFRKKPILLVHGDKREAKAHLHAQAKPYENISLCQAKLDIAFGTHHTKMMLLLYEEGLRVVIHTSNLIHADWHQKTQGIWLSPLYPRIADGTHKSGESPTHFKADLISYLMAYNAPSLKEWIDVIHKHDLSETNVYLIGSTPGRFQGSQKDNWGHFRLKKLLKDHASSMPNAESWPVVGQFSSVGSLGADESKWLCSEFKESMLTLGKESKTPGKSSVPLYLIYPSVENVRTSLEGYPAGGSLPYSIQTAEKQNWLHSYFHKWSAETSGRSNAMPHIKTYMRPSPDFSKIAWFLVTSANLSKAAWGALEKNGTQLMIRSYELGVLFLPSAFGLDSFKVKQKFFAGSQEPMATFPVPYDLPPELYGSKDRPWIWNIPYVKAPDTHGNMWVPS
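Tdp1 1 nM final; 15 min RT w/ cpd; substrate 15 nM, 5 min; beads 10 ug/ml, 10 min; AlphaScreen read. Neg ctrl: no enzyme.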
IL-1B inflam inh = blocks inflammasome-driven IL-1 beta release. activity change, % at 57.5 µM. THP-1 LPS/ATP IL-1B secretion, AlphaLISA, 16 h; active compounds read low. 360,000 compounds, 4.7% hits; in the data active = activity change below about -50%; inconclusive = mostly about -30% to -49%; note: % is set by controls: 0 for no effect and ±100 for the full control effect
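Secreted IL-1B measured by AlphaLISA bead assay after 16 h compound exposure of THP-1 cells; compounds (final up to 57.5 uM) added 1 h before LPS (250 ng/mL) and ATP (1.25 mM) stimulation; lower signal means less secretion.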
TGFb SMAD3 inh = TGF-b pathway inhibition; Potency, µM (doses to about 46.1 µM), without a hit: at the highest dose activity, negative = inhibition, most hits filed as inhibitors; AID 588855; 410,000 compounds, 1.2% hits; HepG2 CAGA-GFP TGF-b/SMAD3 reporter, GFP fluorescence, 18 h; TGF-beta stimulated, 500 pg/mL final; note: potency is the fitted concentration of half-maximal effect; % is set by controls: 0 for no effect and ±100 for the full control effect; nearly all actives have a fitted effect of over 65% in size
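Inhibition was scored as loss of TGF-beta-induced (500 pg/mL final, 18 hours, 37 degrees C) GFP in HEPG2 cells carrying a CAGA-GFP reporter, in DMEM with 1% FBS. Well GFP was summed per cell; Activity was normalised to unstimulated and stimulated DMSO wells, then concentration-response fitting.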
The depositor's hits bear a star; ? = inconclusive; . = no result shown; [ ] = dose if it differs, or a comment. An excerpt weighted towards active compounds, which were near 19% of everything screened. Unless noted, calls come from the whole dose curve; as a rule, active = well fitted curve in the direction sought with a large enough effect; inconclusive = small, poorly fitted or top-dose-only effect, or another doubt; inactive = no such curve, though single readings can be large; an effect the other way counts as inactive or inconclusive.

SMILES	HepG2 viability	DT40 TDP1 no CPT	TDP1 cell CPT	TDP1 block	IL-1B inflam inh	TGFb SMAD3 inh
COC(=O)Nc1ccc(S(=O)(=O)N2CCC(Cc3ccccc3)CC2)cc1	-43%	21µM*	?	5%	?	?
O=C(c1ccccc1)N1CCc2cc(CNS(=O)(=O)c3ccccc3Cl)ccc21	-41%	0.92µM*	1.3µM*	5%	.	-29%
C=Cc1ccccc1C=C	.	.	.	5%	.	.
O=C(CCNS(=O)(=O)c1ccc2c(c1)CCN2C(=O)C1CC1)Nc1ccc(Cl)cc1	-31%	12µM*	10µM*	7%	.	-3%
O=C(OCN1C(=O)c2ccccc2C1=O)c1cccnc1SC(F)F	-10%	2%	9%	13%	11	-1%
N=c1c(C(=O)NC2CCCC2)cc2c(=O)n3ccccc3nc2n1CC1CCCO1 (stereo not drawn)	-1%	6%	5%	.	10	12%
O=C(CCNS(=O)(=O)c1ccccc1)NNC(=O)COc1ccccc1F	4%	14%	5%	0%	12	0%
Cc1oc2c(c1C(=O)c1ccccc1)C(=O)C(=O)c1ccccc1-2	4.5µM*	1.8µM*	1.2µM*	10%	-88*	?
CCN(C(=O)c1ccc2c(c1)OCO2)C1CCS(=O)(=O)C1 (stereo not drawn)	2%	19%	0%	.	6	0%
Cc1[nH]c2ccccc2c1C(=O)CCl	-5%	3.7µM*	2.6µM*	4%	-107*	?
CSc1cccc(NS(=O)(=O)c2ccc3c(c2)oc(=O)n3C)c1	-17%	?	23µM*	2%	11	-10%
COc1cc(OC)c(NS(=O)(=O)c2c(C(=O)N3CCCCCC3)c(C)n(C)c2C)cc1Cl	-13%	21µM*	?	12%	.	21%
Cc1nn(-c2ccc(F)cc2)c2nc(N)c(C#N)c(-c3cccs3)c12	-13%	13µM*	23µM*	0%	10	11%
CNc1ccc(/C=C2\C=Cc3ccccc32)cc1OC	-11%	?	-5%	.	.	-3%
Cc1sc(NC(=O)c2ccccc2F)c(CN2CCCCC2)c1C	3%	23µM*	21µM*	5%	-28	-1%
COc1ccc(-c2cc(C(F)(F)F)n3nc(C(=O)Nc4cccc(Cl)c4Cl)cc3n2)cc1OC	-11%	-3%	-5%	-2%[12.3 µM]	.	-5%
Cc1ccc2ncc(C(=O)N3CCN(c4ccccc4F)CC3)c(=O)n2c1	-5%	-6%	0%	0%	.	-3%
CN=c1scc(-c2cccs2)n1/N=C/c1ccccc1O	-72%	23µM*	?	2%	-3	?
CCOc1ccc(/C=N/OCC(=O)Nc2cc(C)on2)cc1	0%	?	-3%	3%	34	4%
CN(C)/C=C/C(=O)c1ccc2noc(-c3ccccc3)c2c1	-30%	?	?	.	-52*	-16%
COC(=O)[C@@]1(Cc2ccc(F)cc2)[C@H]2c3cc(C(=O)N(C)C)n(Cc4ccc(C)o4)c3C[C@H]2CN1C(=O)c1ccccc1	.	21µM*	16µM*	12%	-24	.
COc1cc(CNCCO)cc(Br)c1OCc1ccccc1Cl	-127%	?	23µM*	2%	-15	?
COc1ccc(S(=O)(=O)NCC(c2ccco2)N2CCN(c3ccc(F)cc3)CC2)cc1C (stereo not drawn)	1%	23µM*	16µM*	8%	.	?
O=C(O)c1ccc2c(c1)C(=O)/C(=C/c1ccccc1)C2=O	7%	-14%	-14%	.	0	17%
Cc1ccc(CN2CCCC(CO)(Cc3ccccc3C)C2)s1 (stereo not drawn)	-51%	?	?	.	-8	?
SMILES	HepG2 viability	DT40 TDP1 no CPT	TDP1 cell CPT	TDP1 block	IL-1B inflam inh	TGFb SMAD3 inh
Cc1ccc(N2CCN(S(=O)(=O)c3ccc(Cl)c4ccccc34)CC2)c(C)c1	-2%	.	.	-2%	.	21%
COc1ccc(OC)c(NC(=O)C2CCN(S(=O)(=O)c3c(C)noc3/C=C/c3ccc(C)cc3)CC2)c1	2%	?	-22%	4%	.	?
CO[C@@]1(NC(=O)C(C(=O)O)c2ccc(O)cc2)C(=O)N2C(C(=O)O)=C(CSc3nnnn3C)CO[C@@H]21 (stereo partly drawn)	.	-14%[21.1 µM]	-1%[21.1 µM]	.	.	.
CCCCc1c(C)nc2ccc(Br)cc2c1SCCC#N	.	.	.	-2%	.	.
CCOC(=O)[C@@H]1[C@H]2COc3ccc(Br)cc3[C@@H]2N2C(=O)N(c3ccc(C)cc3)C(=O)[C@@]12C	-10%	?	?	1%	7	?
COc1ccc(C(=O)Nn2c(C)nc3ccccc3c2=O)cc1Br	7%	-28%	-13%	.	-12	-1%
Cc1ccc(S(=O)(=O)N2CCC(=O)N(C(COCc3ccc(C(F)(F)F)cc3)C(C)C)CC2)cc1 (stereo not drawn)	-24%	12µM*	16µM*	4%	-24	?
CCC(=O)Nc1nnc(-c2ccc(OC)cc2)o1	-21%	-17%	-15%	7%	2	-6%
CCCCOc1ccc(/C=C/C(=O)Nc2ccc([N+](=O)[O-])cc2C)cc1	1%	?	?	-4%	6	4%
O=C(CCCC(=O)Nc1cccc(Br)c1)N/N=C/c1cc([N+](=O)[O-])ccc1O	-36%	5.2µM*	5.8µM*	1%	46	?
Cc1cccc(C)c1NC(=O)CN(C)C(=O)c1cccc(S(=O)(=O)N2CCN(C)CC2)c1	-2%	?	?	-2%	-8	-13%
C[C@@H]1CN([C@@H](C)CO)C(=O)CCCn2nncc2CO[C@H]1CN(C)C(=O)Nc1ccc(F)cc1	43%	-22%	-3%	.	19	35%
Cc1ccc(SCCNC(=O)c2ccc(C)c(S(=O)(=O)Nc3ccccc3C)c2)cc1	-34%	22µM*	?	4%	-67*	?
CC(C)C[C@@H](CN1CCCC1CN1C(=S)NC[C@@H]1Cc1ccccc1)N1C[C@H](Cc2ccc(O)cc2)N(CCc2ccccc2)C1=S (stereo partly drawn)	.	?	18µM*	.	9	.
CCc1ccc(C(=O)c2cn(CC(=O)Nc3ccc(OC)c(Cl)c3)c3nc(C)ccc3c2=O)cc1	-28%	?	-22%	-3%	.	-7%
c1ccc(-n2ncc3c(N4CCN(CCOc5cccc6ccccc56)CC4)ncnc32)cc1	-9%	26µM*	16µM*	6%	8	-1%
COc1ccc(NC2=NCCC2)cc1	-2%	0%	13%	2%	-10	7%
